Test results reported in the supplement of paper PMC8975748.
± gives the standard deviation of the averaged measurements.

Legend:
[1] = tested on: Saccharomyces cerevisiae BY4741 SeMeCo community; assay: mean cell size (pixel area) (pixels); higher = larger cells; conditions: 10 µM; 24 h; SM minimal medium
How it was run: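 Mean cell pixel area per well was measured in a four-plasmid fluorescent community of Saccharomyces cerevisiae BY4741, where every plasmid complements one auxotrophy and carries a fluorescent marker. Cells from an overnight preculture at OD600 = 1.0 were diluted to OD600 = 0.3 and dispensed at 70 µl into 384-well plates acoustically predosed with drug to a final 10 µM in SM medium. Incubation lasted 24 h, followed by paraformaldehyde fixation, automated confocal imaging and analysis in Harmony. Reported figures are averaged over 3 replicates. Same SeMeCo high-content imaging drug screen: Selleck FDA-approved drugs at 10 µM, 24 h in SM medium, 384-well plates, 3 replicates.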

[2] = tested on: Saccharomyces cerevisiae BY4741 SeMeCo community; assay: z-score of prototroph abundance vs DMSO median; higher = larger share of this subpopulation than in DMSO controls; conditions: 10 µM; 24 h; SM minimal medium; subpopulation (auxotrophy): Prototroph
How it was run: (§1)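 Cells of a Saccharomyces cerevisiae BY4741 community, carrying four plasmids that each restored one auxotrophy and encoded a distinct fluorescent protein, were pre-grown overnight to OD600 1.0 and diluted to 0.3. A 70 µl volume was added to 384-well plates acoustically predosed with library drugs (10 µM final) and grown 24 h in minimal SM medium. After paraformaldehyde fixation, automated confocal microscopy was used, with single-auxotroph fluorescent strains for thresholds and autofluorescence correction. The abundance of each subpopulation was scored as a z-score against the vehicle-well median.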

[3] = tested on: Saccharomyces cerevisiae BY4741 SeMeCo community; assay: z-score of subpopulation abundance vs DMSO median, subpopulation auxotrophic for L; higher = larger share of this subpopulation than in DMSO controls; conditions: 10 µM; 24 h; SM minimal medium; subpopulation (auxotrophy): L
How it was run: as §1

[4] = tested on: Saccharomyces cerevisiae BY4741 SeMeCo community; assay: z-score of subpopulation abundance vs DMSO median, subpopulation auxotrophic for U; higher = larger share of this subpopulation than in DMSO controls; conditions: 10 µM; 24 h; SM minimal medium; subpopulation (auxotrophy): U
How it was run: as §1

[5] = tested on: Saccharomyces cerevisiae BY4741 SeMeCo community; assay: z-score of subpopulation abundance vs DMSO median, subpopulation auxotrophic for H; higher = larger share of this subpopulation than in DMSO controls; conditions: 10 µM; 24 h; SM minimal medium; subpopulation (auxotrophy): H
How it was run: as §1

[6] = tested on: Saccharomyces cerevisiae BY4741 SeMeCo community; assay: z-score of subpopulation abundance vs DMSO median, subpopulation auxotrophic for LU; higher = larger share of this subpopulation than in DMSO controls; conditions: 10 µM; 24 h; SM minimal medium; subpopulation (auxotrophy): LU
How it was run: as §1

[7] = tested on: Saccharomyces cerevisiae BY4741 SeMeCo community; assay: z-score of subpopulation abundance vs DMSO median, subpopulation auxotrophic for LM; higher = larger share of this subpopulation than in DMSO controls; conditions: 10 µM; 24 h; SM minimal medium; subpopulation (auxotrophy): LM
How it was run: as §1

[8] = tested on: Saccharomyces cerevisiae BY4741 SeMeCo community; assay: z-score of subpopulation abundance vs DMSO median, subpopulation auxotrophic for HM; higher = larger share of this subpopulation than in DMSO controls; conditions: 10 µM; 24 h; SM minimal medium; subpopulation (auxotrophy): HM
How it was run: as §1

[9] = tested on: Saccharomyces cerevisiae BY4741 SeMeCo community; assay: z-score of subpopulation abundance vs DMSO median, subpopulation auxotrophic for HU; higher = larger share of this subpopulation than in DMSO controls; conditions: 10 µM; 24 h; SM minimal medium; subpopulation (auxotrophy): HU
How it was run: as §1

[10] = tested on: Saccharomyces cerevisiae BY4741 SeMeCo community; assay: z-score of subpopulation abundance vs DMSO median, subpopulation auxotrophic for UM; higher = larger share of this subpopulation than in DMSO controls; conditions: 10 µM; 24 h; SM minimal medium; subpopulation (auxotrophy): UM
How it was run: as §1

[11] = tested on: Saccharomyces cerevisiae BY4741 SeMeCo community; assay: z-score of subpopulation abundance vs DMSO median, subpopulation auxotrophic for HL; higher = larger share of this subpopulation than in DMSO controls; conditions: 10 µM; 24 h; SM minimal medium; subpopulation (auxotrophy): HL
How it was run: as §1

[12] = tested on: Saccharomyces cerevisiae BY4741 SeMeCo community; assay: z-score of subpopulation abundance vs DMSO median, subpopulation auxotrophic for HLM; higher = larger share of this subpopulation than in DMSO controls; conditions: 10 µM; 24 h; SM minimal medium; subpopulation (auxotrophy): HLM
How it was run: as §1

[13] = tested on: Saccharomyces cerevisiae BY4741 SeMeCo community; assay: z-score of subpopulation abundance vs DMSO median, subpopulation auxotrophic for HUM; higher = larger share of this subpopulation than in DMSO controls; conditions: 10 µM; 24 h; SM minimal medium; subpopulation (auxotrophy): HUM
How it was run: as §1

[14] = tested on: Saccharomyces cerevisiae BY4741 SeMeCo community; assay: z-score of subpopulation abundance vs DMSO median, subpopulation auxotrophic for HLUM; higher = larger share of this subpopulation than in DMSO controls; conditions: 10 µM; 24 h; SM minimal medium; subpopulation (auxotrophy): HLUM
How it was run: as §1

[15] = tested on: Saccharomyces cerevisiae BY4741 SeMeCo community; assay: z-score of subpopulation abundance vs DMSO median, subpopulation auxotrophic for M; higher = larger share of this subpopulation than in DMSO controls; conditions: 10 µM; 24 h; SM minimal medium; subpopulation (auxotrophy): M
How it was run: as §1

[16] = tested on: Saccharomyces cerevisiae BY4741 SeMeCo community; assay: z-score of subpopulation abundance vs DMSO median, subpopulation auxotrophic for LUM; higher = larger share of this subpopulation than in DMSO controls; conditions: 10 µM; 24 h; SM minimal medium; subpopulation (auxotrophy): LUM
How it was run: as §1

Row | Compound | mean cell size [1] | z-score of prototroph abundance [2] | z-score of subpopulation abundance [3] | z-score of subpopulation abundance [4] | z-score of subpopulation abundance [5] | z-score of subpopulation abundance [6] | z-score of subpopulation abundance [7] | z-score of subpopulation abundance [8] | z-score of subpopulation abundance [9] | z-score of subpopulation abundance [10] | z-score of subpopulation abundance [11] | z-score of subpopulation abundance [12] | z-score of subpopulation abundance [13] | z-score of subpopulation abundance [14] | z-score of subpopulation abundance [15] | z-score of subpopulation abundance [16]
1 | CC(C(=O)O)c1ccc(C(=O)c2cccs2)cc1 (stereo unspecified) [Suprofen] | 12.4 ± 0.17 | 0.24 | 0.48 | -0.1 | -0.25 | -0.41 | 0.42 | -0.73 | -0.02 | -0.8 | -0.36 | -0.28 | -1.16 | -0.2 |  | 
2 | O=C1Nc2ccccc2C1=O [Isatin] | 12.3 ± 0.17 | -0.13 |  | 0.43 | 0.05 | 0.53 |  |  | 0.91 |  | -0.64 | -1.17 | 0.2 |  | -0.49 | -0.31
3 | Nc1nc2c(ncn2COCCO)c(=O)[nH]1 [Aciclovir] | 12.5 ± 0.32 | 0.49 | 1.26 | -0.49 | -0.28 |  |  | -0.46 | -0.91 | -0.79 | -0.76 | -0.49 |  | 0.48 | -0.02 | 0.25
4 | O=[N+]([O-])c1ccc(O)c2ncccc12 [Nitroxoline] | 13.6 ± 0.5 |  | -0.84 |  | 9.75 | 12.2 | 4.84 | 27.9 | 16.3 | 4.38 | 22.6 | 65.9 | 19.7 | 36.6 |  | 11
5 | COCC(=O)Nc1cc(Sc2ccccc2)ccc1N=C(NC(=O)OC)NC(=O)OC [Febantel] | 12.3 ± 0.18 | -0.31 |  |  | 0.91 | -0.37 | 0.89 | 1.62 | -0.73 | -0.56 | 1.03 | 0.64 |  | -0.82 | 1.45 | 0.02
6 | O=C1CN(/N=C/c2ccc(-c3ccc([N+](=O)[O-])cc3)o2)C(=O)N1 [Dantrolene sodium] | 12.4 ± 0.18 | 2.09 | 2.03 |  | 0.84 |  | 1.59 | 0.62 | -3.33 | -2.91 | 1.35 | 1.18 | -2.36 |  | 0.97 | -0.73
7 | O=C(O)Cc1ccccc1Nc1c(Cl)cccc1Cl [Diclofenac Sodium] | 12.7 ± 0.18 | 1.13 |  | -0.91 | -0.51 | -0.84 | -0.23 | -0.3 | -1.76 | -1.45 |  | -0.07 | -1.27 | -0.38 | 0.68 | -0.98
